The list is not random: actives were taken first. Their share in the collection is about 2.4%.
D2 ag-1 = activates the human D2 dopamine receptor. activation, % at 2 µM. AID 485358. P14416. HEK293 T-REx D2 cells, calcium flux agonist mode. hit rate 0.53% among 340,000;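 active = activation over 3 SD above normal in the single-dose calcium agonist read, cut at about 30% in these data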; note: 0% is about no effect
Target sequence (P14416 whole entry, looked up): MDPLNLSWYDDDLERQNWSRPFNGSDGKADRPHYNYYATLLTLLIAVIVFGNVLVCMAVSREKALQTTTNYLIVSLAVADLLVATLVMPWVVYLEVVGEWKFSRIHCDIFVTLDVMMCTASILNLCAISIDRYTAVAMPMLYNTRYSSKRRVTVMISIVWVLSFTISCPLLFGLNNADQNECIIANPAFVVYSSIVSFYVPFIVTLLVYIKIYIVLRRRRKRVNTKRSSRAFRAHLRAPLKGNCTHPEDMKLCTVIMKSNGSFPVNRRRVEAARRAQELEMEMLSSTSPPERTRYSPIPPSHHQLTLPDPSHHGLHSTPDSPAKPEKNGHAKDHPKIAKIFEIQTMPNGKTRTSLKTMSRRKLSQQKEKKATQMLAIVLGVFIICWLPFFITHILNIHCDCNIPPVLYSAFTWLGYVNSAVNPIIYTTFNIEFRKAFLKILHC
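In this primary screen, compounds producing a positive calcium signal within 180 s of addition to tetracycline-induced, force-coupled HEK293 Trex D2 cells are flagged; cells are dye-loaded with a no-wash calcium kit beforehand.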
D2 PAM-1 = potentiates the human D2 dopamine receptor allosterically; hit rate 0.23% among 360,000; DiscoveRx D2 beta-arrestin cells, luminescence, 90 min; 100% = 57 uM dopamine signal; potentiation, % (concentration not given with the values); P14416; in the data active = potentiation above about 50%
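PathHunter beta-arrestin assay in DiscoveRx D2 cells. Compounds were added with an EC20 of dopamine (50 nM final) for 90 min at 37 deg C. Luminescence was read 1 h after detection reagent, with 57 uM dopamine as the EC100 control.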
D2 PAM-2 = D2 dopamine receptor (human) potentiation. P14416. HEK293 T-REx D2, calcium flux, EC20 dopamine potentiation. potentiation, % at 10 µM. hit rate 0.34% among 340,000;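 active = potentiation over 3 SD above the plate norm, cut at about 30% in these data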; note: 0% is about no effect
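Cells plated with tetracycline inducer and held overnight at 30 C; calcium dye loaded 30–90 min at room temperature; baseline taken, compound added and read 180 s; EC20 dopamine then added and read 180 s.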
D2 antag = antagonizes the human D2 dopamine receptor; hit rate 2% among 340,000; HEK293 TREx D2 cells, calcium flux, dopamine EC80; AID 485344; inhibition, % at 10 µM; P14416; in the data active = inhibition above about 30%; inactive = below that, where a call was filed; note: 0% is about no effect
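Calcium mobilization kinetics were recorded at 1 s intervals in tetracycline-induced HEK293 T-REx D2 cells, first for 180 s after compound addition and then 180 s after EC80 dopamine.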
D2 ag-2 = agonists of human D2 dopamine receptor (beta-arrestin); hit rate 0.084% among 360,000; DiscoveRx PathHunter D2 beta-arrestin, luminescence, 90 min; 100% = 57 uM dopamine signal; activation, % (no concentration beside the values); in the data active = activation above about 40%
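Agonist mode: compounds alone added to overnight-plated D2 PathHunter cells for 90 min at 37 C, with 57 uM final dopamine (EC100) defining full response. Beta-arrestin recruitment detected by chemiluminescent reagent, read after 1 h at ambient temperature.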
* marks the source's active call; other numbers are inactive results.

Screening O=C(COC(=O)/C=C/c1cccs1)NC(c1ccccc1)c1ccccc1 returned D2 ag-1 -2, D2 PAM-1 15, D2 PAM-2 -5, D2 antag -2 and D2 ag-2 0.
Screening CCS(=O)(=O)N1Cc2ccccc2CC1C(=O)Nc1ccc(OC)c(OC)c1 (stereo unspecified) returned D2 ag-1 0, D2 PAM-1 0, D2 PAM-2 -2, D2 antag 4 and D2 ag-2 -2.
`COc1ccc(NC(=O)NCCCN2CCc3ccccc3C2)cc1` gave D2 ag-1 1, D2 PAM-1 -9, D2 PAM-2 -34, D2 antag 43* and D2 ag-2 4.
Screening Cc1cn2c(=O)c(C(=O)N3CCN(c4ccccc4F)CC3)cnc2s1 returned D2 ag-1 1, D2 PAM-1 5, D2 PAM-2 5, D2 antag 13 and D2 ag-2 -2.
CCOc1ccc(NC(=O)c2ccc3nc(Cc4ccccc4)oc3c2)cc1 was read as D2 ag-1 0 and D2 PAM-2 8.
`COc1cc(C(O)P(=O)(OCC(C)C)OCC(C)C)cc(OC)c1OC` (stereo unspecified) gave D2 ag-1 0, D2 PAM-1 9, D2 PAM-2 -8, D2 antag 16 and D2 ag-2 -2.
C=CCc1cccc2cc(-c3nc4ccc(C(=O)O)cc4[nH]3)c(=O)oc12 was read as D2 ag-1 -2 and D2 PAM-2 6.
For Cc1nnc(SC(C)C(=O)NCC2CCCO2)s1 (stereo unspecified) the results were D2 ag-1 0, D2 PAM-1 6, D2 PAM-2 -9, D2 antag 31* and D2 ag-2 -3.
CC1(OC(=O)C2CCCC2)C(=O)C=C2C=C(c3ccsc3)N(C3CCCC3)C=C2C1=O (stereo unspecified) was read as D2 ag-1 -1, D2 PAM-1 21, D2 PAM-2 -3, D2 antag 37* and D2 ag-2 9.
`Cc1cc(N2CCCC2)nc(-c2ccccc2O)n1` gave D2 ag-1 0, D2 PAM-1 -13, D2 PAM-2 3, D2 antag 8 and D2 ag-2 -3.
`Cc1onc(-c2ccccc2)c1C(=O)NNC(=O)c1ccccc1O` gave D2 ag-1 0, D2 PAM-1 -63, D2 PAM-2 1, D2 antag -8 and D2 ag-2 -8.
Screening O=C(CCc1ccccc1)NNC(=S)NCc1ccc(Cl)cc1 returned D2 ag-1 1, D2 PAM-1 -7, D2 PAM-2 8, D2 antag -2 and D2 ag-2 0.
`O=C(c1cccs1)N1CCN=C1SCc1ccccc1F` gave D2 ag-1 33*, D2 PAM-1 -4, D2 PAM-2 -21, D2 antag -8 and D2 ag-2 -1.
For COc1ccc(N2C(=O)C(CC(=O)Nc3ccc(Cl)cc3)N(Cc3ccc4c(c3)OCO4)C2=O)cc1 (stereo unspecified) the results were D2 ag-1 2 and D2 PAM-2 -26.
Screening CCOc1ccc(-c2nc(-c3cccnc3)no2)cc1 returned D2 ag-1 0, D2 PAM-1 5, D2 PAM-2 -4, D2 antag -18 and D2 ag-2 -1.
`CCOc1ccccc1NC(=O)CSc1nc2c(oc3ccccc32)c(=O)n1-c1ccc(C)c(C)c1` gave D2 ag-1 1 and D2 PAM-2 0.
Cc1ccc(/C(N)=N/OC(=O)N2c3ccccc3Sc3ccccc32)cc1 was read as D2 PAM-1 101* and D2 ag-2 inconclusive.
For Cc1cc(Nc2cccc(Br)c2)n2c(nc3ccccc32)c1C#N the results were D2 ag-1 0 and D2 PAM-2 5.
CCCCOc1ccc(S(=O)(=O)NNC(=O)c2cc3ccccc3o2)cc1 was read as D2 ag-1 -1, D2 PAM-1 -11, D2 PAM-2 -1, D2 antag 44* and D2 ag-2 -2.
Screening CCN(CC(=O)Nc1cc(Cl)ccc1C)C(=O)CCOc1ccccc1C returned D2 ag-1 0, D2 PAM-1 -36, D2 PAM-2 -14, D2 antag 31* and D2 ag-2 -3.
`COc1cccc(C(=O)Nc2cccc(OCC(=O)O)c2)c1` gave D2 ag-1 2, D2 PAM-1 0, D2 PAM-2 4, D2 antag 34* and D2 ag-2 -3.
For CCc1nnc2c(N3CCN(c4cccc(C(F)(F)F)c4)CC3)nc3ccccc3n12 the results were D2 ag-1 0 and D2 PAM-2 -7.
`Cc1cc(NC(=O)CSc2cn(CCNC(=O)c3ccccc3)c3ccccc23)no1` gave D2 ag-1 -1, D2 PAM-1 3, D2 PAM-2 6, D2 antag 3 and D2 ag-2 3.
Screening CCc1nn2c(=O)cc(COC(=O)c3ccccc3NC(=O)c3cccs3)nc2s1 returned D2 ag-1 -3 and D2 PAM-2 -3.
Screening CCSc1nnc(NC(=O)c2c(C)noc2C)s1 returned D2 ag-1 0, D2 PAM-1 -13, D2 PAM-2 5, D2 antag -7 and D2 ag-2 -4.
CCN(CC)S(=O)(=O)c1cccc(NC(=O)COC(=O)C2=COCCO2)c1 was read as D2 ag-1 0, D2 PAM-1 -10, D2 PAM-2 -4, D2 antag 30* and D2 ag-2 0.
For N#C/C(=C\c1c(N2CCCCCC2)nc2ccccn2c1=O)C(=O)NC1CCS(=O)(=O)C1 (stereo unspecified) the results were D2 ag-1 0, D2 PAM-1 -19, D2 PAM-2 -10, D2 antag -6 and D2 ag-2 0.
`Cc1sc2nc(C3CC3)nc(SCC(=O)NCc3ccco3)c2c1C` gave D2 ag-1 0, D2 PAM-1 -15, D2 PAM-2 11, D2 antag 8 and D2 ag-2 6.
`Cc1ccccc1NCC(=O)N/N=C/c1c(C)c(C(=O)c2ccc(Cl)cc2)n2ccccc12` gave D2 ag-1 2, D2 PAM-1 -16, D2 PAM-2 -3, D2 antag 32* and D2 ag-2 -1.
`CC1CCCN(S(=O)(=O)c2ccc(S(=O)(=O)N3CCC4(CC3)OCCO4)cc2)C1` (stereo unspecified) gave D2 ag-1 0, D2 PAM-1 -13, D2 PAM-2 0, D2 antag 40* and D2 ag-2 -4.
For COCCCN1C(=O)c2ccc(C(=O)Nc3cccc(OC)c3)cc2C1=O the results were D2 ag-1 0, D2 PAM-1 -2, D2 PAM-2 0, D2 antag 13 and D2 ag-2 -1.
Cc1ccccc1-n1ncc(C(C)NC(=O)c2ccccc2)c1C (stereo unspecified) was read as D2 ag-1 -1, D2 PAM-1 -1, D2 PAM-2 4, D2 antag 36* and D2 ag-2 3.

Screening results deposited in PubChem BioAssay by National Center for Advancing Translational Sciences (NCATS).
